Source: PubChem BioAssay (National Center for Advancing Translational Sciences (NCATS))
DT40 TDP1 no CPT – qHTS for Inhibitors of human tyrosyl-DNA phosphodiesterase 1 (TDP1): qHTS in cells in absence of CPT. Potency, µM (highest dose often 46.2 µM), inactives show top-dose activity change, negative = growth inhibition, usual class: inhibitors. DT40 Tdp1-/- hTDP1 cells, no CPT, ATP luminescence, 48 h. actives 15% (n = 420,000); also: nearly all actives have a fitted effect of over 55% in size
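Readout: luminescence from CellTiter-Glo after 30 min in the dark at RT. Cells: DT40 Tdp1-/- with stable hTDP1, 400/well. Exposure: compounds alone, ≥48 hr, 37 °C.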
TDP1 block – TDP1 (human) enzyme inhibition; Q9NUW8; recombinant TDP1, AlphaScreen DNA substrate cleavage; Potency, µM (titrated, usually from 130 µM), for the others: top-dose activity change, negative = inhibition, actives largely listed as inhibitors; actives 0.28% (n = 350,000); AID 485290; also: nearly all actives have a fitted effect of over 40% in size
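AlphaScreen read-out: signal falls as enzyme removes the 3' tyrosine-FITC from a 5'-biotinylated DNA oligo (15 nM, 5 min, RT). Enzyme was E. coli-made recombinant Tdp1 at 1 nM, exposed to compound for 15 min beforehand; beads 10 ug/ml, 10 min.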
TDP1 cell CPT – growth inhibition of DT40 Tdp1-/-;hTDP1 cells with camptothecin (screen for TDP1 inhibitors); chicken DT40 Tdp1-/-;hTDP1 cells + 20 nM CPT, ATP luminescence, 48 h; Potency, µM (top dose mostly 46.2 µM), for inactives: at the highest dose activity change, negative = growth inhibition, actives largely listed as inhibitors; actives 12% (n = 420,000); also: nearly all actives have a fitted effect of over 55% in size
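Chicken DT40 Tdp1-/- cells stably complemented with human TDP1 were seeded at 400 cells/well in medium containing 20 nM camptothecin, exposed to pin-transferred compounds, and grown at 37 °C for at least 48 hr. Viability was read as ATP luminescence.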
KAT2A inh – GCN5L2 (KAT2A) acetyltransferase inhibition; Q92830; GCN5L2 HAT assay, ThioGlo1 CoA-SH fluorescence; Potency, µM (doses to about 58.9 µM), for the others: at the top dose activity change, negative = inhibition, usual class: inhibitors; actives 0.21% (n = 390,000); AID 504327
Target sequence (Q92830 whole entry, looked up): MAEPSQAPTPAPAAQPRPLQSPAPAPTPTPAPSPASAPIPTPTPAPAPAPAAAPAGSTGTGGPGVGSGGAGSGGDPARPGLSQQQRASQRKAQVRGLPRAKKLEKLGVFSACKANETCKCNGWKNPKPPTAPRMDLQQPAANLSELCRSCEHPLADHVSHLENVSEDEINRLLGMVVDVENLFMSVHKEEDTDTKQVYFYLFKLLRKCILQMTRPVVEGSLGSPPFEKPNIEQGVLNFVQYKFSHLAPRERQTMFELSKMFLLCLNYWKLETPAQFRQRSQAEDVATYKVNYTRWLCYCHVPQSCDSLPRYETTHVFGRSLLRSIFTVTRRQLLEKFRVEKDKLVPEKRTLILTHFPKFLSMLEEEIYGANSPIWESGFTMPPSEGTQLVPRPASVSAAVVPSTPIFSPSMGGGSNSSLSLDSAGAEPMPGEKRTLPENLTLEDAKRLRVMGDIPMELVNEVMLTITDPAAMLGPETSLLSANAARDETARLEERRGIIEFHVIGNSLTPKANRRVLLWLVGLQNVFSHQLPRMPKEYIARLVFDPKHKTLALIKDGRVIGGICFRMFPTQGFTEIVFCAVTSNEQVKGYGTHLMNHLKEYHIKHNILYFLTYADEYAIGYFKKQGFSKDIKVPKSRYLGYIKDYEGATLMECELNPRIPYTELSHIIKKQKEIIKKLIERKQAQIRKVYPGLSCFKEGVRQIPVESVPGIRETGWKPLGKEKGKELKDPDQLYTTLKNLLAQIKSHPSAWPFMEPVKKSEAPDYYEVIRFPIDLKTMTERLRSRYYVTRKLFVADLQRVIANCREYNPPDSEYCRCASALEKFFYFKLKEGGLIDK
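Preincubate 20nM GCN5L2 with compound 15 min, RT → add 50uM ThioGlo1 + 75uM H3(1-25) + 70uM acetyl-CoA → read fluorescence 0 and 20 min. Primary qHTS; fluorescent artifacts likely.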
VDR inh – inhibitors of human vitamin D receptor | VDR-SRC2-3 peptide fluorescence polarization, 2 h | P11473 | Potency, µM, without a hit: max response, negative = inhibition, hits mostly inhibitors | AID 504847 | actives 0.93% (n = 400,000)
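After 23 nl compound addition and a short centrifugation, plates sat for 2 hours at ambient temperature; polarization of fluorescence then indicated loss of VDR binding to peptide SRC2-3.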
PLK1 PBD block – inhibitors of human PLK1 polo-box domain binding | P53350 | actives 2.8% (n = 360,000) | Potency, µM, for the others: max response, negative = inhibition, most hits filed as inhibitors | Plk1 PBD binding of FITC phosphopeptide, fluorescence polarization; also: series mostly up to about 57 µM; nearly all actives have a fitted effect of over 65% in size
* marks the source's active call; other numbers are inactive results; ? = inconclusive; . = not tested or not shown; [ ] = another dose, or the depositor's remark. Hits are enriched below; roughly 18% of the tested compounds scored in any of these assays. Calls follow the shape of the dose curve; as a rule, active = well fitted curve in the direction sought with a large enough effect; inconclusive = small, poorly fitted or top-dose-only effect, or another doubt; inactive = no such curve, though single readings can be large; an effect the other way counts as inactive or inconclusive. % is scaled to controls: 0 for no effect and ±100 for the full control effect; potency is read from the fitted curve at half-maximal effect.

SMILES | DT40 TDP1 no CPT | TDP1 block | TDP1 cell CPT | KAT2A inh | VDR inh | PLK1 PBD block
COc1ccc(Cl)cc1-c1cc(C(=O)Nc2ccc(C(C)(C)C)cc2)[nH]n1 | 15µM* | . | 21µM* | . | . | 2%
COc1ccc(CN(C)CC(O)COC(c2ccccc2)c2ccccc2)c(OC)c1OC (stereo not given) | ? | 2% | ? | 1% | 6% | 4%
O=c1c(-c2ccc(F)cc2)nc2cnc(N3CCOCC3)nc2n1Cc1cccs1 | -21% | . | -24% | -5% | -9% | .
O=C(Nc1ccccc1-c1ccccc1)c1ccc(Cl)c([N+](=O)[O-])c1 | ? | 4% | -12% | -7% | -5% | 1%
NC(=O)c1ccccc1NC(=O)Nc1cccc(Cl)c1Cl | 9.2µM* | 2% | 5.8µM* | -9% | -11% | 7%
CC(C)NC(=O)c1ccc(-c2ccc(F)c(F)c2)c2ccoc12 | 23µM* | . | 26µM* | . | . | 5%
O=C(Nc1ccc(N2CCCC2)cc1)C(Cl)c1ccccc1 (stereo not given) | 13µM* | 4% | 8.2µM* | -9% | 45µM* | -29%
CCc1ccc(C(C)NC(=S)NC2CCCCC2)cc1 (stereo not given) | ? | 1% | ? | -3% | -9% | -9%
C=CC#CC1(O)CC(C)N(C)CC1C (stereo not given) | 1% | -2% | 19% | 3% | -20% | -12%
O=C(Nc1ccncc1)c1ccc2ccccc2c1 | 13µM* | 0% | ? | -8% | -13% | -8%
Cn1c(=O)c(=O)n(C)c2cc(S(=O)(=O)NCc3ccc(Cl)cc3)ccc21 | ? | 0% | 16µM* | -3% | ? | 11µM*
COc1ccccc1/C=C/C(=O)OCC(=O)NC1CCCCCCC1 | -25% | -5% | -24% | -4% | -5% | -1%
Cc1nc2cc(C(F)(F)F)ccc2n1C1CCN(CC(=O)NC(C)(C)C)CC1 | ? | 0% | 18µM* | -4% | 5% | 0%
COc1cc(/C=C(\C#N)c2nc3ccc(C)cc3[nH]2)ccc1OC(C)C | -12% | 2% | ? | -3% | 2% | .
CC(C)(C)c1ccc(CN2CCN([C@H](c3ccccc3)c3ccc(Cl)cc3)CC2)cc1 | . | 13% | . | 36% | -8% | .
COc1ccccc1N(C)C | 3% | . | -2% | . | . | .
COc1cccc(Nc2nc(NCC3CCCO3)c3ccccc3n2)c1 (stereo not given) | 5.2µM* | 7% | 6.5µM* | -12% | -15% | -7%
c1ccc(COC(CN2CCCCCC2)CN2CCCCCC2)cc1 | 21µM* | . | 10µM* | -2% | -18% | -2%
O=C(Oc1cccc(Oc2ccccc2)c1)N1CCOCC1 | -8% | 2% | -13% | -6% | -1% | -5%
CCOC(=O)c1c(C)n(C)c2cc([N+](=O)[O-])c(O)c([N+](=O)[O-])c12 | -13% | 1% | -23% | -15% | -13% | 21µM*
Cc1cc(N2CCN(C/C=C/c3ccccc3)CC2)n2ncnc2n1 | 10µM* | -5% | 16µM* | -8% | 6% | 0%
COc1ccc(/C=C\c2nc(O)c([N+](=O)[O-])c(=O)[nH]2)cc1O | -5% | . | 0% | -1% | -23% | 2%
Cc1ccc(S(=O)(=O)N2CCN(c3nc(-c4cccs4)nc4ccccc34)CC2)cc1 | 11µM* | -2% | ? | . | -18% | .
COC(=O)c1cc(S(=O)(=O)NCc2ccccc2OC)cn1C | 8.2µM* | 3% | ? | 1% | -7% | 3%
